# From article PMC7862700, “An all-to-all approach to the identification of sequence-specific readers for epigenetic DNA modifications on cytosine”
# Legend:
# Assay in all cases: DAPPL (digital affinity profiling via proximity ligation, sequencing); 10 mM Tris-HCl pH 7.5, 50 mM NaCl, 1 mM DTT, 4% glycerol, room temperature, 30 min; GST-TFs on glutathione beads, 16-mer random dsDNA library, 0.1% formaldehyde crosslink after washing; high values mean tight binding
# [1] = biological target: T1, FEV (Homo sapiens, UniProt Q99581 1-238); conditions: protein: recombinant; tags: N-terminal GST; dsDNA, one strand shown
# T1 sequence: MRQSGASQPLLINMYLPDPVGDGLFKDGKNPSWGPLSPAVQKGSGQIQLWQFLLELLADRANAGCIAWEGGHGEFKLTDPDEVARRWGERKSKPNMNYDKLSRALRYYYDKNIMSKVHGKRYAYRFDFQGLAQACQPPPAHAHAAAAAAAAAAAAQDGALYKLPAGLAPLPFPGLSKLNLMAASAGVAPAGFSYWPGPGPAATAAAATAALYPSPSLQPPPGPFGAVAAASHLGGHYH
# Outline: (§1)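 Binding signal is each hexamer's read frequency for a factor divided by its frequency in the tag-only sample. The factors were GST-fused human transcription factors from yeast, captured on glutathione beads, DNA-barcoded and pooled with that sample. Pools were incubated with 200 nmole of a random double-stranded 16-mer DNA library in Tris/NaCl/DTT/glycerol buffer at room temperature for 30 min, then washed, crosslinked with 0.1% formaldehyde, proximity-ligated with BsaI/T4 ligase (1 h, 37 °C), PCR-amplified and sequenced on an Illumina NextSeq500.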
# [2] = biological target: ETV5 (Homo sapiens, UniProt P41161 1-510); conditions: protein: recombinant; tags: N-terminal GST; dsDNA, one strand shown
# Outline: as §1
# [3] = biological target: HSF1 (Homo sapiens, UniProt Q00613 1-529); conditions: protein: recombinant; tags: N-terminal GST; chain copies: 3; dsDNA, one strand shown
# Outline: as §1
# [4] = biological target: T2, SPIC (Homo sapiens, UniProt Q8N5J4 1-248); conditions: protein: recombinant; tags: N-terminal GST; dsDNA, one strand shown
# T2 sequence: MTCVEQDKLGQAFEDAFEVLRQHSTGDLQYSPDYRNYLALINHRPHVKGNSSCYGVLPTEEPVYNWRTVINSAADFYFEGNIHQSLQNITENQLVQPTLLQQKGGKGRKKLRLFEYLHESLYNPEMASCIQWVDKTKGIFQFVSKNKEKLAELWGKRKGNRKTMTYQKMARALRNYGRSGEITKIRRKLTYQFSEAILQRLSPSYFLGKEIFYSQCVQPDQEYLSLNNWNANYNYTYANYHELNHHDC
# Outline: as §1
# [5] = biological target: ELF4 (Homo sapiens, UniProt Q99607 1-663); conditions: protein: recombinant; tags: N-terminal GST; dsDNA, one strand shown
# Outline: as §1
# [6] = biological target: T3, ELK4 (Homo sapiens, UniProt P28324-2 1-405); conditions: protein: recombinant; tags: N-terminal GST; dsDNA, one strand shown
# T3 sequence: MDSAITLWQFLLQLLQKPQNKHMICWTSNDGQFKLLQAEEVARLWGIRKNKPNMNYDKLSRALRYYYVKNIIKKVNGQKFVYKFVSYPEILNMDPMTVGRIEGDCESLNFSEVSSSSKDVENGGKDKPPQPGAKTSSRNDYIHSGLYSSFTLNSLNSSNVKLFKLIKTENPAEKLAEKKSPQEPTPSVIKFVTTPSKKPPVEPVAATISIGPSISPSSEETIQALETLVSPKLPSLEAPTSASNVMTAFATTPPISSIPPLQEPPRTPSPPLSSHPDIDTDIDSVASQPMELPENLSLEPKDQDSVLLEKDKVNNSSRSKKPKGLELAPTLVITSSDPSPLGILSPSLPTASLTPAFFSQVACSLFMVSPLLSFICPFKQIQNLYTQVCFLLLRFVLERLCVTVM
# Outline: as §1
# [7] = biological target: T4, ETV2 (Homo sapiens, UniProt O00321 1-342); conditions: protein: recombinant; tags: N-terminal GST; dsDNA, one strand shown
# T4 sequence: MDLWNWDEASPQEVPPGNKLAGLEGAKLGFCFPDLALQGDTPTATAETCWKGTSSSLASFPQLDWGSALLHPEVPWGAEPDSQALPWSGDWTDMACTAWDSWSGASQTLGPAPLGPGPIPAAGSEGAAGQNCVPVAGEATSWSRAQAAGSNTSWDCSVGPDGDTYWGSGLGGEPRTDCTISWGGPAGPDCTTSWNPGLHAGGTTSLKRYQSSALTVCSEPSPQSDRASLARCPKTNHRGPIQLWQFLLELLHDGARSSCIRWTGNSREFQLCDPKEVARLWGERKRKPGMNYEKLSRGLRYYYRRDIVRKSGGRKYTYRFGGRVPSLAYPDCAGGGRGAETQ
# Outline: as §1
# [8] = biological target: T5, ELF3 (Homo sapiens, UniProt P78545 1-371); conditions: protein: recombinant; tags: N-terminal GST; dsDNA, one strand shown
# T5 sequence: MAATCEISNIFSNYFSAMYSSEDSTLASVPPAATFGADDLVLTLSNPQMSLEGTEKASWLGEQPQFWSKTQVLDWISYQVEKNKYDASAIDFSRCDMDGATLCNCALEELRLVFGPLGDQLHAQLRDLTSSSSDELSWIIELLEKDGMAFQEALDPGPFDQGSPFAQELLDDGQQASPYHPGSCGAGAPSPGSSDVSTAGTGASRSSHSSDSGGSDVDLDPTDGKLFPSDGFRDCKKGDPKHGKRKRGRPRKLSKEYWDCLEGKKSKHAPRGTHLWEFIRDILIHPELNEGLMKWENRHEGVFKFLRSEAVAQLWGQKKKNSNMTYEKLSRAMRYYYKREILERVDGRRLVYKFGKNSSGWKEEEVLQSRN
# Outline: as §1
# [9] = biological target: CRX (Homo sapiens, UniProt O43186 1-299); conditions: protein: recombinant; tags: N-terminal GST; dsDNA, one strand shown
# Outline: as §1
# [10] = biological target: ETV1 (Homo sapiens, UniProt P50549 1-477); conditions: protein: recombinant; tags: N-terminal GST; dsDNA, one strand shown
# Outline: as §1
# [11] = biological target: T6, ERF (Homo sapiens, UniProt P50548 1-548); conditions: protein: recombinant; tags: N-terminal GST; dsDNA, one strand shown
# T6 sequence: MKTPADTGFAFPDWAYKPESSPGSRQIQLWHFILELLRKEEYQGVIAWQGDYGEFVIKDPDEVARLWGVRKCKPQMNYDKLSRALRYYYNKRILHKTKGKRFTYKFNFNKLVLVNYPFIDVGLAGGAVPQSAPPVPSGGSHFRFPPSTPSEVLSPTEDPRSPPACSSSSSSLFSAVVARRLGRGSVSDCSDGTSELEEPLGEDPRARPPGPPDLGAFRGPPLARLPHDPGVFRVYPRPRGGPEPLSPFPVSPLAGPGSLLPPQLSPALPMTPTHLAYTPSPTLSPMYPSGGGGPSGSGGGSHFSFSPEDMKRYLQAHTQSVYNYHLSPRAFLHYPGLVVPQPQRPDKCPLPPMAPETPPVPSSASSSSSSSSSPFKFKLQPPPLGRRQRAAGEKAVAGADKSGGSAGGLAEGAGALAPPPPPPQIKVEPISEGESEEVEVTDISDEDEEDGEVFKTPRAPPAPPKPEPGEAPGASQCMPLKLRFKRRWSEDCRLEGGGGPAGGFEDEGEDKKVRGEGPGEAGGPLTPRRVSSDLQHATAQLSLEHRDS
# Outline: as §1
# [12] = biological target: T7, ETV3L (Homo sapiens, UniProt Q6ZN32 1-361); conditions: protein: recombinant; tags: N-terminal GST; dsDNA, one strand shown
# T7 sequence: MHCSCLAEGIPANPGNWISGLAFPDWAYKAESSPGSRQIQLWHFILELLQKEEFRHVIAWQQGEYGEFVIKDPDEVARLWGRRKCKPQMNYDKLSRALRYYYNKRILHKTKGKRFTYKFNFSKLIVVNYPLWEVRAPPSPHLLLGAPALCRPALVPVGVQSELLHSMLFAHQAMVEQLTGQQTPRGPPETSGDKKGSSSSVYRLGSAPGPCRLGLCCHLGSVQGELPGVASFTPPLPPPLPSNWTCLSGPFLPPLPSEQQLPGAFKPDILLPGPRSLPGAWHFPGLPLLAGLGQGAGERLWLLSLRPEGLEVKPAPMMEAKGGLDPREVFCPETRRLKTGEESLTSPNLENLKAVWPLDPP
# Outline: as §1
# [13] = biological target: T8, ETS2 (Homo sapiens, UniProt P15036 1-469); conditions: protein: recombinant; tags: N-terminal GST; dsDNA, one strand shown
# T8 sequence: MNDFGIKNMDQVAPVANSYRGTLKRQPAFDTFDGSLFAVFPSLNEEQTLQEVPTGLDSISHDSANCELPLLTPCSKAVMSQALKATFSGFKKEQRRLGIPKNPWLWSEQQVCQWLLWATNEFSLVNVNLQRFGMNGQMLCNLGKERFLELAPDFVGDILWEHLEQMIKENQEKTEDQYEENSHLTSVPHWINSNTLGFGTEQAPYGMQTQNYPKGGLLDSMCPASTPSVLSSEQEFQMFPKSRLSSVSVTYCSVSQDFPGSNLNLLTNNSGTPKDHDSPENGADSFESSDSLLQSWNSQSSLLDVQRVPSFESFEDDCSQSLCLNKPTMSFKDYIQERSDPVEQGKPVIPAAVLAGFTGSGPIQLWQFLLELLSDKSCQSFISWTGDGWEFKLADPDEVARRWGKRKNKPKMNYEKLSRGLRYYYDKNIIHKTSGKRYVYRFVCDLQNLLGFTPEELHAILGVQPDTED
# Outline: as §1
# [14] = biological target: T9, SPDEF (Homo sapiens, UniProt O95238 1-335); conditions: protein: recombinant; tags: N-terminal GST; dsDNA, one strand shown
# T9 sequence: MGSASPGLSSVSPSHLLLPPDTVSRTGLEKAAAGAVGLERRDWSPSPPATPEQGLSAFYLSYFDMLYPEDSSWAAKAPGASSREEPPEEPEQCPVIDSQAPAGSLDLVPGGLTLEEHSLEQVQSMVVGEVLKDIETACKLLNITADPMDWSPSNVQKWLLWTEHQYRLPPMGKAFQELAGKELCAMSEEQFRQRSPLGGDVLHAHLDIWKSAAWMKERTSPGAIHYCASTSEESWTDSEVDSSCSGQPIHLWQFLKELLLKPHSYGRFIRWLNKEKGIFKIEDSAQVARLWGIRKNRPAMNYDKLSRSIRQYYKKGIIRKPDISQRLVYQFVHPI
# Outline: as §1
# [15] = biological target: T10, ETV7 (Homo sapiens, UniProt Q9Y603 1-341); conditions: protein: recombinant; tags: N-terminal GST; dsDNA, one strand shown
# T10 sequence: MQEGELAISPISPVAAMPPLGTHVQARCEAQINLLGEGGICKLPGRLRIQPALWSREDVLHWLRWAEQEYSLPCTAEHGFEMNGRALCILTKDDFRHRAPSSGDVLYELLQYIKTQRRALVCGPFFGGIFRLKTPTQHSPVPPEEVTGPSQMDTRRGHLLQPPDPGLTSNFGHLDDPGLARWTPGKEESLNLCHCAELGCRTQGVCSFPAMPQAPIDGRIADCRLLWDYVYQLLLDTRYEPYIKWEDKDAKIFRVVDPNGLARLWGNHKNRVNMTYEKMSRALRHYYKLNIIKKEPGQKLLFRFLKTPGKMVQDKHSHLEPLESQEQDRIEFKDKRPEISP
# Outline: as §1
# [16] = biological target: T11, ELF5 (Homo sapiens, UniProt Q9UKW6-2 1-255); conditions: protein: recombinant; tags: N-terminal GST; dsDNA, one strand shown
# T11 sequence: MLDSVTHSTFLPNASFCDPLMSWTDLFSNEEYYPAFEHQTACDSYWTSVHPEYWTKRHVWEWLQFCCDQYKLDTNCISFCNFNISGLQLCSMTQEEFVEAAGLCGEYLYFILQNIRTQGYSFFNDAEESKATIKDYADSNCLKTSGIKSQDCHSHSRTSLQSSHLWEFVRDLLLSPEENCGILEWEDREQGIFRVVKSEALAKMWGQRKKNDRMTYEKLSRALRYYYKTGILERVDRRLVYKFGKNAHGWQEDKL
# Outline: as §1
# [17] = biological target: T12, ETV3 (Homo sapiens, UniProt P41162-2 1-143); conditions: protein: recombinant; tags: N-terminal GST; dsDNA, one strand shown
# T12 sequence: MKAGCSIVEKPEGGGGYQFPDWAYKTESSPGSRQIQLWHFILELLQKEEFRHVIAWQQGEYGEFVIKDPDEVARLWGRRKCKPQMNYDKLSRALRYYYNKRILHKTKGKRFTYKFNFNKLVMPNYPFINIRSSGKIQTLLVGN
# Outline: as §1
# [18] = biological target: ETV6 (Homo sapiens, UniProt P41212 1-452); conditions: protein: recombinant; tags: N-terminal GST; dsDNA, one strand shown
# Outline: as §1
# Chain of ETV5 (P41161 whole entry): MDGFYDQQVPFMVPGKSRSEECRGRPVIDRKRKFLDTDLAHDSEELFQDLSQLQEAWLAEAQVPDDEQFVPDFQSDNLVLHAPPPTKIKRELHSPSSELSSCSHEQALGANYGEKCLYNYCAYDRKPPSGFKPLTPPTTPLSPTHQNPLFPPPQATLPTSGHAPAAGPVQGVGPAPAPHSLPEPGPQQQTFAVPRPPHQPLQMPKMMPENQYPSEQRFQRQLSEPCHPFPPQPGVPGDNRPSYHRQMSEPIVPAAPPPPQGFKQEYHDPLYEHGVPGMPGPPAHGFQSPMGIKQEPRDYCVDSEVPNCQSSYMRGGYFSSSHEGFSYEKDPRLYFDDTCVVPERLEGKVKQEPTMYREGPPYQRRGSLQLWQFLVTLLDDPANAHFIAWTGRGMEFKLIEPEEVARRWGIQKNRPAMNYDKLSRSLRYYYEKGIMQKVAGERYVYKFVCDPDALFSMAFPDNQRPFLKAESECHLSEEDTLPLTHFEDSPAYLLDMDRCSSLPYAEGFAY
# Chain of HSF1 (Q00613 whole entry): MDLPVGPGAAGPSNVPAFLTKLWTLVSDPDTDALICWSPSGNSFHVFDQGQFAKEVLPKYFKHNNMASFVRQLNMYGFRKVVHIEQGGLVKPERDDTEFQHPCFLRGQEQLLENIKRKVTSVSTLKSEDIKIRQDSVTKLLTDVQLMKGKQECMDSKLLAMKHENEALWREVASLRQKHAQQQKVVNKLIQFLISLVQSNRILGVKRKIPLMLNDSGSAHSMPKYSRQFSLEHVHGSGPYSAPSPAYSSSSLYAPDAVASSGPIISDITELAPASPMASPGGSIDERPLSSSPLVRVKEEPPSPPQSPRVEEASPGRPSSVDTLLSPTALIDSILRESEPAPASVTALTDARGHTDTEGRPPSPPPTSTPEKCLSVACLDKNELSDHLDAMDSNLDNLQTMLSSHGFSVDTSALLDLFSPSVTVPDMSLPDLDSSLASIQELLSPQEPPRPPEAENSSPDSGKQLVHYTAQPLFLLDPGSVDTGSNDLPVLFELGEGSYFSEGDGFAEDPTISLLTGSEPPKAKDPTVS
# Chain of CRX (O43186 whole entry): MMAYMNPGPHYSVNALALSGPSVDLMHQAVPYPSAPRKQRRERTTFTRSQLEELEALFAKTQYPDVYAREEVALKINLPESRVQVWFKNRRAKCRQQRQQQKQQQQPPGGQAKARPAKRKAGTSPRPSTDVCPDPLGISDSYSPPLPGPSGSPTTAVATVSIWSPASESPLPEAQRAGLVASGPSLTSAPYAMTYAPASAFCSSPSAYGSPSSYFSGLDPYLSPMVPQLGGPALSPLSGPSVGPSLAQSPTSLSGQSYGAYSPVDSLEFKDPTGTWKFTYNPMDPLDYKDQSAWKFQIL
# Chain of ETV1 (P50549 whole entry): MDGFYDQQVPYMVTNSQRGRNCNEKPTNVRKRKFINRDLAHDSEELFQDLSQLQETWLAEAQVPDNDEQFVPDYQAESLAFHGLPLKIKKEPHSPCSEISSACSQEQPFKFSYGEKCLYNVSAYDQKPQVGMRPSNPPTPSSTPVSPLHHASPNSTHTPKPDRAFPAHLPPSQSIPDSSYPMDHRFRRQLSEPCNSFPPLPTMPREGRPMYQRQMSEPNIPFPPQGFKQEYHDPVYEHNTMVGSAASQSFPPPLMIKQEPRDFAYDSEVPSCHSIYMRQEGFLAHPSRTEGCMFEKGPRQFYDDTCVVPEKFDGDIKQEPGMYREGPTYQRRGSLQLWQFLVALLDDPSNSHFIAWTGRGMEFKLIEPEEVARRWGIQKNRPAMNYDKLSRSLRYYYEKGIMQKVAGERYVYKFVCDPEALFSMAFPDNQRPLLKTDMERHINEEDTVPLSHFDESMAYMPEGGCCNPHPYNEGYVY
# Chain of ELF4 (Q99607 whole entry): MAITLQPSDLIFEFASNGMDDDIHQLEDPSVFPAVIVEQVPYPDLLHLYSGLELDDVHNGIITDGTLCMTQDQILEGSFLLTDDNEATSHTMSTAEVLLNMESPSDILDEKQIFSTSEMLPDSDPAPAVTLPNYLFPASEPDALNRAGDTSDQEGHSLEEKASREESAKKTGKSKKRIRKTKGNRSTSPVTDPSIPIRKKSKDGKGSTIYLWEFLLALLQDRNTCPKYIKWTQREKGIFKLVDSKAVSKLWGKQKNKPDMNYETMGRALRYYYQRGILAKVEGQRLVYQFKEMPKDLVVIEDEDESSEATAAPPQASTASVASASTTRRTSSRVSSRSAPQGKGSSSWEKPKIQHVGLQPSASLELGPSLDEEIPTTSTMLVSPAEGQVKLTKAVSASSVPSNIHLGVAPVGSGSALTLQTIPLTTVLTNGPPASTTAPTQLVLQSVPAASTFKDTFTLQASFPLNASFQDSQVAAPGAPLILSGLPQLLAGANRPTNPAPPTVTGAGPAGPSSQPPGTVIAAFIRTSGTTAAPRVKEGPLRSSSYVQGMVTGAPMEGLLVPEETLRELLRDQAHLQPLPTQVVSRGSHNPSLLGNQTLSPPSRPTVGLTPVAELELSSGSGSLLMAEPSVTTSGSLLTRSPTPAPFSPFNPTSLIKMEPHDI
# Chain of ETV6 (P41212 whole entry): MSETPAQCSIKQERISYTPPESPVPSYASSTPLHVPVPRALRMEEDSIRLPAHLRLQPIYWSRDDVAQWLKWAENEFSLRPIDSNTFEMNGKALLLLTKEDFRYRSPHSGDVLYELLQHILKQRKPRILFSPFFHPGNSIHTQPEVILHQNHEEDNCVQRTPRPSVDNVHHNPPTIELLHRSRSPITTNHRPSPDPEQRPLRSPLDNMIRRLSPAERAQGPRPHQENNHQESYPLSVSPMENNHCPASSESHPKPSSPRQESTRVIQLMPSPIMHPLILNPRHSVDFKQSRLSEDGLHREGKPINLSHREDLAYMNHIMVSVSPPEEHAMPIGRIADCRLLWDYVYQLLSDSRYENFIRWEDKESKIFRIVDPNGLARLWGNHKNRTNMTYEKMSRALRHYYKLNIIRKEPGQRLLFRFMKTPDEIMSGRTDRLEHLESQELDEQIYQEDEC
sequence,measurement,setting,value
CCGGAT,binding signal,[1],"7.2 fold enrichment (6-mer frequency, TF over GST control)"
same,binding signal,[2],"3.55 fold enrichment (6-mer frequency, TF over GST control)"
same,binding signal,[3],"1.63 fold enrichment (6-mer frequency, TF over GST control)"
same,binding signal,[4],"2.66 fold enrichment (6-mer frequency, TF over GST control)"
same,binding signal,[5],"2.75 fold enrichment (6-mer frequency, TF over GST control)"
same,binding signal,[6],"2.74 fold enrichment (6-mer frequency, TF over GST control)"
same,binding signal,[7],"2.89 fold enrichment (6-mer frequency, TF over GST control)"
same,binding signal,[8],"3.19 fold enrichment (6-mer frequency, TF over GST control)"
same,binding signal,[9],"2.03 fold enrichment (6-mer frequency, TF over GST control)"
same,binding signal,[10],"3.5 fold enrichment (6-mer frequency, TF over GST control)"
same,binding signal,[11],"2.87 fold enrichment (6-mer frequency, TF over GST control)"
same,binding signal,[12],"3.03 fold enrichment (6-mer frequency, TF over GST control)"
same,binding signal,[13],"3.38 fold enrichment (6-mer frequency, TF over GST control)"
same,binding signal,[14],"6.71 fold enrichment (6-mer frequency, TF over GST control)"
same,binding signal,[15],"2.7 fold enrichment (6-mer frequency, TF over GST control)"
same,binding signal,[16],"3.7 fold enrichment (6-mer frequency, TF over GST control)"
same,binding signal,[17],"3.64 fold enrichment (6-mer frequency, TF over GST control)"
same,binding signal,[18],"3.06 fold enrichment (6-mer frequency, TF over GST control)"
